Bioassay records: PubChem BioAssay, National Center for Advancing Translational Sciences (NCATS)
SW480 rerep: induces DNA re-replication in SW480 colon adenocarcinoma cells. Potency, µM (titrated, usually from 46.1 µM), inactives show top-dose re-replication activation, actives largely listed as activators. SW480 DNA re-replication, Hoechst DNA content imaging, 48 h. actives 1.8% (n = 340,000). AID 624297; also: % of control where 0% means no effect; nearly all actives have a fitted effect of over 55% in size
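Readout is total intensity of Hoechst-stained nuclei, excited at 405 nm and collected at 500-530 nm. Compound treatment lasted 48 hr at 37 C in 5% CO2 before staining.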
KB-V1 cytotox: KB-V1 MDR subline cytotoxicity. KB-V1 MDR cells viability, CellTiter-Glo, 72 h. Potency, µM (series often up to 46.1 µM), actives largely listed as cytotoxic. actives 3.4% (n = 400,000). AID 1347076; also: % is scaled to controls: 0 for no effect and ±100 for the full control effect; nearly all actives have a fitted effect of over 60% in size
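KB-V1, DMEM (no phenol red) + 10% FBS; cpd pin-transferred, titration series; 72 h, 37 degrees C; CellTiter-Glo, luminescence. Data normalized, curve-fit.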
ELG1 DNA repair: inhibitors of ELG1-dependent DNA repair in HEK293T cells | Potency, µM (titrated, usually from 46.1 µM), for the others: at the highest dose activity change, negative = inhibition, most hits filed as inhibitors | HEK293T ELG1-luciferase reporter, luminescence, 16 h; DNA damage induced by 5-fluorouridine | AID 504467 | actives 2.3% (n = 330,000); also: % is scaled to controls: 0 for no effect and ±100 for the full control effect; nearly all actives have a fitted effect of over 55% in size
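In this reporter screen, reduction of luminescence relative to DMSO vehicle indicated activity. Compounds and 5-fluorouridine were added together to 2,000 cells per well, incubated for 16 hr at 37 °C, then developed with ONE-Glo.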
KB-3-1 cytotox: kills parental KB-3-1 adenocarcinoma cells | actives 1.4% (n = 400,000) | KB-3-1 viability, CellTiter-Glo ATP luminescence, 72 h | Potency, µM (titrated, usually from 46.1 µM), actives largely listed as cytotoxic | AID 1347075; also: % is scaled to controls: 0 for no effect and ±100 for the full control effect; nearly all actives have a fitted effect of over 60% in size
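Cells are dispensed, compounds pinned in, plates held at 37 °C for 72 h, then CellTiter-Glo is added and luminescence read after 10 minutes. Cell line: parental KB-3-1 in phenol-red-free DMEM, 10% FBS.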
MCF10A rerep: induces DNA re-replication in MCF 10a normal breast cells; MCF 10A DNA re-replication, Hoechst nuclear intensity, 48 h; Potency, µM (doses to about 46.1 µM), inactives show at the top dose activity, positive = re-replication, usual class: activators; actives 2.9% (n = 350,000); also: % of control where 0% means no effect; nearly all actives have a fitted effect of over 50% in size
ELG1 FLuc counter: luciferase inhibition in cell-free luciferin readout for ELG1 hits; cell-free firefly luciferase luminescence counter-screen, ViewLux; actives 3% (n = 350); Potency, µM (highest dose often 46.1 µM), inactives show at the highest dose activity change, negative = inhibition, usual class: inhibitors; shares compounds with ELG1 DNA repair; also: % is scaled to controls: 0 for no effect and ±100 for the full control effect
ELG1 Luc conf: inhibits ELG1-dependent DNA repair in HEK293T cells, confirmed | shares compounds with ELG1 DNA repair | HEK293T ELG1-luciferase levels, luminescence; cells co-treated with 5-fluorouridine | Potency, µM (series often up to 46.1 µM), for inactives: top-dose activity change, negative = inhibition, hits mostly inhibitors | actives 68% (n = 670); also: % is scaled to controls: 0 for no effect and ±100 for the full control effect; nearly all actives have a fitted effect of over 55% in size
ELG1-Luc MMS: MMS-stimulated human ELG1 repair inhibition, confirmed. HEK293T luciferase-tagged ELG1 level, MMS stimulated. shares compounds with ELG1 DNA repair. Potency, µM (highest dose often 46.1 µM), for inactives: at the top dose activity change, negative = inhibition, actives largely listed as inhibitors. actives 53% (n = 670). AID 624249; also: % is scaled to controls: 0 for no effect and ±100 for the full control effect; nearly all actives have a fitted effect of over 60% in size
ELG1 5-FU: confirmation of ELG1 repair inhibitors: viability with 5FU | shares compounds with ELG1 DNA repair | AID 624250 | cell viability with 5-FU, ELG1-dependent repair | 670 tested, under 10 active | Potency, µM (top dose mostly 46.1 µM), for the others: at the top dose activity change, negative = viability loss, hits mostly cytotoxic;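 also: ELG1-luc HEK293T cells cotreated with 5-fluorouridine at 10 µM final; viability measured 16 h after compound addition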
ELG1 MMS cell: confirmation of ELG1 repair inhibitors: viability with MMS; shares compounds with ELG1 DNA repair; Cell viability with MMS, ELG1-dependent DNA repair; Potency, µM (highest dose often 46.1 µM), for the others: at the top dose activity change, negative = viability loss, hits mostly cytotoxic; actives 33% (n = 670);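 also: ELG1-luc HEK293T cells co-treated with 10 µM MMS; viability read 16 h after compound addition; % is scaled to controls: 0 for no effect and ±100 for the full control effect; nearly all actives have a fitted effect of over 60% in size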
Cell viab unstim: unstimulated viability counter-screen for ELG1 repair hits. shares compounds with ELG1 DNA repair. AID 624252. cell viability counter-screen, unstimulated, luminescence. Potency, µM (titrated, usually from 45.9 µM), for inactives: top-dose activity change, negative = loss of viability, usual class: cytotoxic. actives 8% (n = 900);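 also: compound exposure lasted 16 hours before reading; % is scaled to controls: 0 for no effect and ±100 for the full control effect; nearly all actives have a fitted effect of over 55% in size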
FLuc biochem: counter-screen for ELG1 repair inhibitors: firefly luciferase inhibition; shares compounds with ELG1 DNA repair; purified firefly luciferase, luminescence counter-screen; Potency, µM (top dose mostly 57.5 µM), without a hit: at the highest dose activity, negative = inhibition, usual class: inhibitors; actives 10% (n = 350); also: % is scaled to controls: 0 for no effect and ±100 for the full control effect
* = called active by the depositor; i = inactive; ? = inconclusive; / = not tested or not shown. Rows were chosen to be rich in hits. Some 8.1% of all compounds tested hit in one or more screens of this group. Calls follow the shape of the dose curve; as a rule, active = well fitted curve in the direction sought with a large enough effect; inconclusive = small, poorly fitted or top-dose-only effect, or another doubt; inactive = no such curve, though single readings can be large; an effect the other way counts as inactive or inconclusive. Potency is read from the fitted curve at half-maximal effect.

SMILES | SW480 rerep | KB-V1 cytotox | ELG1 DNA repair | KB-3-1 cytotox | MCF10A rerep | ELG1 Luc conf | ELG1-Luc MMS | ELG1 5-FU | ELG1 MMS cell | Cell viab unstim | others
COc1ccc(/C=N/NC(=O)c2ccoc2C)cc1CN1CCN(c2ccc(F)cc2)CC1 | -2.9% | i | 2.59µM* | i | -11.9% | 2.5µM* | -9.7% | ? | -1.4% | ?
Cc1[nH]nc2ncc(C(=O)c3ccccc3O)cc12 | 20.3% | i | 2.51µM* | i | 15.4% | 3.53µM* | 9.96µM* | ? | ? | -7.8%
Cc1ccc(S(=O)(=O)c2c(N)n(-c3ccccc3)c3nc4ccccc4nc23)cc1 | -2.6% | ? | -1.8% | i | ? | / | / | / | / | /
COc1cc2c(C#CCCO)c(-c3ccsc3)oc(=O)c2cc1OC | -7.3% | i | ? | i | 24.7% | 6.29µM* | 7.92µM* | -2.8% | -8.2% | ? | ELG1 FLuc counter=5.0%;FLuc biochem=0.8%
CCOC(=O)c1sc(N(Cc2ccccc2)C(=O)COC(=O)c2ccc(O)cc2)nc1C | ? | i | 1.3µM* | i | 9.2µM* | 1.99µM* | 0.705µM* | -14.7% | 0.791µM* | ?
C(=C\c1c[nH]c2ccccc12)/c1ccc2ccccc2n1 | / | i | / | i | / | / | / | / | / | ? | ELG1 FLuc counter=-38.7%;FLuc biochem=0.116µM*
CCn1cc(C(=O)NCC(OC)OC)c(=O)c2cc(S(=O)(=O)N3CCC(C)CC3)ccc21 | 8.8% | i | 2.59µM* | 13µM* | ? | 15.8µM* | 15.8µM* | -19.9% | ? | 15.8µM*
CC(C)(C)OC(=O)NCc1ccc(NC(=O)c2nc[nH]c2C(=O)NCCCNC(=O)c2[nH]cnc2C(=O)Nc2ccc(CNC(=O)OC(C)(C)C)cc2)cc1 | ? | i | 1.83µM* | i | ? | 2.23µM* | 12.5µM* | ? | 25µM* | ?
CCN(CC)C(=O)CSc1ncnc2sccc12 | -7.6% | i | ? | i | -7.6% | / | / | / | / | /
CN(C)N=Nc1ccc(/C=C2\C=Cc3ccccc32)cc1 | / | ? | / | i | / | / | / | / | / | -2.3%
CC(=O)c1ccc(-n2c(C)c(C(C)=O)c3cc(O)ccc32)cc1 | -2.4% | i | 2.06µM* | i | -2.5% | ? | -0.7% | 0.3% | 0.8% | 3.6%
CN(C)S(=O)(=O)c1cccc(CSCc2cccc(S(=O)(=O)N(C)C)c2)c1 | -5.9% | ? | 1.3µM* | ? | 15.6% | ? | 1.12µM* | -13.0% | 1.12µM* | ?
CCCCn1c(NCc2cc(Br)ccc2O)nc2ccccc21 | / | i | / | i | / | / | / | / | / | /
CCc1ccccc1-n1nnc(-c2nc(-c3ccccc3F)no2)c1C | / | i | / | i | / | / | / | / | / | /
O=C(c1cc(S(=O)(=O)N2CCCCC2)c(Cl)cc1N1CCOCC1)N1CCOCC1 | -3.1% | i | 12.1% | i | -9.4% | / | / | / | / | /
CCCCSc1nc2ccc(Nc3nc(N4CCOCC4)nc(N4CCOCC4)n3)cc2s1 | 1.1% | i | 16.4µM* | ? | ? | 12.6µM* | ? | ? | -0.1% | -9.9% | ELG1 FLuc counter=4.9%;FLuc biochem=-6.3%
O=C(Nc1cccc(Cl)c1)Nc1cccc(Cl)c1 | 2.2% | ? | -28.0% | i | ? | / | / | / | / | /
Cc1c(O)ccc(NS(=O)(=O)c2ccccc2)c1C | -1.0% | i | 7.5% | i | -2.3% | / | / | / | / | /
CSc1nc2nc(C)c(C/C=C/c3ccccc3)c(=O)n2[nH]1 | ? | i | -11.5% | i | 5.3% | / | / | / | / | /
c1ccc(Cn2sc(=Nc3ccccc3)nc2-c2ccccc2)cc1 | / | i | / | ? | / | / | / | / | / | /
CCc1ccc(CNC(=O)c2ccc(CSc3nc4ccncc4n3Cc3ccc(OC)cc3)cc2)cc1 | / | i | / | i | / | / | / | / | / | /
COC(=O)c1ccc2nc(-c3cccc(Br)c3)c(Cc3ccccc3OC)n2c1 | / | i | / | i | / | / | / | / | / | /
CCOc1ccc2ccccc2c1/C=N/NC(=O)c1cc(C)[nH]n1 | -31.0% | ? | 6.0% | i | -5.9% | / | / | / | / | /
CC(C)C[C@@H](CN1CCCC1CN1C(=S)NC[C@@H]1Cc1ccccc1)N1C[C@H](Cc2ccc(O)cc2)N(CC2CCCCC2)C1=S (some centres not stated) | / | ? | / | i | / | / | / | / | / | /
O=C1CSC(c2ccc(F)cc2)N1c1nc2ccccc2s1 (configuration not stated) | -5.7% | i | 18.9% | i | 1.2% | / | / | / | / | /
O=C(NCCc1csc(-c2cccnc2)n1)c1cccc(Cl)c1 | 8.6% | ? | ? | i | -3.4% | / | / | / | / | /
COc1ccccc1NC(=O)c1cc2c(CO)cnc(C)c2oc1=Nc1ccc(OC)c(OC)c1 | -11.8% | i | 2.91µM* | i | -3.6% | 0.888µM* | ? | ? | ? | ?
Cc1ccccc1NC(=O)CSc1nc2ccccc2o1 | -3.0% | i | ? | i | -3.6% | / | / | / | / | ? | ELG1 FLuc counter=64.5%;FLuc biochem=-5.9%
COc1ccc(-n2nc(C(=O)NCC(=O)Nc3cc(OC)c(OC)c(OC)c3)c3ccccc3c2=O)cc1 | -0.9% | i | 3.26µM* | i | 8.6% | 3.15µM* | 12.6µM* | 15.0% | -18.4% | ? | ELG1 FLuc counter=69.7%;FLuc biochem=4.6%
